This is part of a sample that, as a whole, favours compounds with a hit. Of some 83,000 tested, about 20% had one in any assay.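 In brief: 96-well plates, 48 h treatment, single concentration, percent growth endpoint.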 The source made the active and inactive calls. Rule for the calls: active = growth percent below 10; inactive = the rest.
Experiments:
Assay in all cases: NCI-60 one-dose screen, 48 h (100 = growth as untreated, 0 = no growth, -100 = all killed)
Settings in all cases: 10 µM unless noted
EKVX NSCLC = test system: EKVX NSCLC
SN12C renal = test system: SN12C renal
UO-31 renal = test system: UO-31 renal
TK-10 renal = test system: TK-10 renal
ACHN renal = test system: ACHN renal
CAKI-1 renal = test system: CAKI-1 renal
A498 renal = test system: A498 renal
CCRF-CEM leukemia = test system: CCRF-CEM leukemia
MOLT-4 leukemia = test system: MOLT-4 leukemia
SR leukemia = test system: SR leukemia

Measured: growth

COc1ccc(-c2cn[nH]c2-c2ccc(OC)c(O)c2)cc1
inactive: EKVX NSCLC 84.9% | SN12C renal 91.3% | UO-31 renal 85.1% | TK-10 renal 88.6% | ACHN renal 92.2% | CAKI-1 renal 75% | A498 renal 59% | CCRF-CEM leukemia 71.9% | MOLT-4 leukemia 67.4% | SR leukemia 33.7%

COc1cc(/C(C#N)=C/c2nc3c(N4CCOCC4)nc(Cl)nc3n2C)cc(OC)c1OC
active: UO-31 renal -1.84% | CAKI-1 renal 6.49% | A498 renal -28.1% | MOLT-4 leukemia 9.93%
inactive: EKVX NSCLC 35.2% | SN12C renal 14.9% | TK-10 renal 50.5% | ACHN renal 13.7% | CCRF-CEM leukemia 14.4% | SR leukemia 27.9%

NCCOc1ncccc1/C=C1\c2ccccc2-c2ccc([N+](=O)[O-])cc21
active: EKVX NSCLC -19% | SN12C renal -62% | UO-31 renal -99.2% | TK-10 renal -74.9% | ACHN renal -89.4% | CAKI-1 renal -39.3% | A498 renal -89% | CCRF-CEM leukemia 8.64% | MOLT-4 leukemia -3.92% | SR leukemia 1.14%

COc1cccc2c1C=C1CCCCC3=Cc4c(OC)cccc4OC13O2
inactive: EKVX NSCLC 60.5% | SN12C renal 49.5% | UO-31 renal 44.5% | TK-10 renal 74.7% | ACHN renal 38.7% | CAKI-1 renal 47.8% | A498 renal 35.9% | CCRF-CEM leukemia 27.9% | MOLT-4 leukemia 29.1% | SR leukemia 28.6%

COc1cc(/C=C2\CN(C)C/C(=C\c3cc(CN4CCOCC4)c(O)c(OC)c3)C2=O)cc(CN2CCOCC2)c1O
inactive: EKVX NSCLC 80.6% | SN12C renal 35% | UO-31 renal 76.6% | TK-10 renal 91.9% | ACHN renal 47.5% | CAKI-1 renal 82.7% | A498 renal 81.8% | CCRF-CEM leukemia 32.1% | MOLT-4 leukemia 30% | SR leukemia 32.6%

COc1ccc(Cn2cc(Cn3c(=O)c(-c4nc5ccccc5[nH]4)cc4ccccc43)nn2)c(OC)c1OC
active: A498 renal -27.4%
inactive: EKVX NSCLC 30.8% | SN12C renal 18.7% | UO-31 renal 18.2% | TK-10 renal 33.9% | ACHN renal 35% | CAKI-1 renal 21.7% | CCRF-CEM leukemia 22.6% | MOLT-4 leukemia 17.9% | SR leukemia 21.8%

Nc1nc(-c2ccccc2Br)nn1-c1nc2ccccc2s1
inactive: EKVX NSCLC 92.2% | SN12C renal 100% | UO-31 renal 105% | TK-10 renal 118% | ACHN renal 98.3% | CAKI-1 renal 97.2% | A498 renal 101% | CCRF-CEM leukemia 101% | MOLT-4 leukemia 88.3% | SR leukemia 81.5%

O=C(NC1C(O)OC(CO)C(O)C1O)NS(=O)(=O)c1ccc(Cl)cc1 (stereo not given)
inactive: EKVX NSCLC 109% | SN12C renal 98.1% | UO-31 renal 77.1% | TK-10 renal 110% | ACHN renal 102% | CAKI-1 renal 94.4% | A498 renal 95.2% | CCRF-CEM leukemia 99.1% | MOLT-4 leukemia 102% | SR leukemia 100%

Cc1ccc(Cc2cnc(NC(=O)CN3C(=O)/C(=C\c4ccccc4)SC3=S)s2)cc1
inactive: EKVX NSCLC 98.1% | SN12C renal 96.6% | UO-31 renal 89.4% | TK-10 renal 106% | ACHN renal 101% | CAKI-1 renal 95.5% | A498 renal 109% | CCRF-CEM leukemia 107% | MOLT-4 leukemia 104% | SR leukemia 114%

COc1cc([C@@H]2NC(=O)NC(C)=C2C(=O)Nc2nc(-c3ccc(Cl)cc3)cs2)ccc1O
inactive: EKVX NSCLC 91.1% | SN12C renal 97.4% | UO-31 renal 69% | TK-10 renal 103% | ACHN renal 98.3% | CAKI-1 renal 83% | A498 renal 102% | CCRF-CEM leukemia 132% | MOLT-4 leukemia 100% | SR leukemia 106%

Reference: PubChem BioAssay (NCI)
